Assay results reported in PubChem BioAssay (NCI).
The panel holds about 83,000 compounds, 20% with a hit somewhere; the sample as a whole holds those more often.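 Single-concentration screen, 48 h exposure, 96-well plates. Endpoint: percent growth. Below 10 = active.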 Calls of active or inactive are those of the source. Starred links: 1 amine or outer side, 2 acyl side, 3 side chain; linkers in the order of their positions; H or OH if unused. Positions of bridges follow the written chain, without caps; N, C: chain ends. Non-standard residues stand in square brackets, D forms with d. Residues, ends and D or L forms follow the SMILES beside them. Chains are numbered I, II in the order given. Actinocin(9to1) = Cc1c2oc3c(C)ccc(C(=O)[*:1])c3nc-2c(C(=O)[*:2])c(N)c1=O; aThr = C[C@H](O)[C@H](N)C(=O)O; NMeV = CN[C@H](C(=O)O)C(C)C; Sar = CNCC(=O)O

Tests used:
Test in all cases: NCI-60 one-dose screen, 48 h (100 = growth as untreated, 0 = no growth, -100 = all killed)
NCI-H226 lung = system: NCI-H226 lung
NCI-H322M lung = system: NCI-H322M lung
HOP-62 NSCLC = system: HOP-62 NSCLC
NCI-H460 lung = system: NCI-H460 lung
HOP-92 NSCLC = system: HOP-92 NSCLC
NCI-H522 lung = system: NCI-H522 lung
A549/ATCC NSCLC = system: A549/ATCC NSCLC
786-0 renal = system: 786-0 renal
COLO 205 colon = system: COLO 205 colon
DU-145 prostate = system: DU-145 prostate
K-562 leukemia = system: K-562 leukemia
MALME-3M melanoma = system: MALME-3M melanoma
MDA-MB-231 breast = system: MDA-MB-231 breast
RXF 393 renal = system: RXF 393 renal
SF-268 CNS = system: SF-268 CNS
SF-295 CNS = system: SF-295 CNS
SF-539 CNS = system: SF-539 CNS
UACC-257 melanoma = system: UACC-257 melanoma
HCT-15 colon = system: HCT-15 colon
M14 melanoma = conditions: 50 µM

Measured: growth

Cc1c2oc3c(C)ccc(C(=O)N[C@@H]4C(=O)N[C@H](C(C)C)C(=O)N5CCC[C@H]5C(=O)N(C)CC(=O)N(C)[C@@H](C(C)C)C(=O)O[C@H]4C)c3nc-2c(C(=O)N[C@@H]2C(=O)N[C@H](C(C)C)C(=O)N3CCC[C@H]3C(=O)N(C)CC(=O)N(C)[C@@H](C(C)C)C(=O)O[C@H]2C)c(N)c1=O (I: [aThr][dV]P[Sar][NMeV] / II: [aThr][dV]P[Sar][NMeV]; ester I:1-I:C, II:1-II:C; linker I:N-II:N via Actinocin(9to1))
inactive: NCI-H226 lung; 0.0025 µM 57.3% | NCI-H322M lung; 0.0025 µM 64.7% | HOP-62 NSCLC; 0.0025 µM 41.2% | NCI-H460 lung; 0.0025 µM 16.7% | HOP-92 NSCLC; 0.0025 µM 50.7% | NCI-H522 lung; 0.0025 µM 33.9% | A549/ATCC NSCLC; 0.0025 µM 36.8% | 786-0 renal; 0.0025 µM 41.8% | COLO 205 colon; 0.0025 µM 44.2% | DU-145 prostate; 0.0025 µM 41.6% | K-562 leukemia; 0.0025 µM 18.8% | MALME-3M melanoma; 0.0025 µM 66.3% | MDA-MB-231 breast; 0.0025 µM 64.2% | RXF 393 renal; 0.0025 µM 31.1% | SF-268 CNS; 0.0025 µM 46.1% | SF-295 CNS; 0.0025 µM 62.4% | SF-539 CNS; 0.0025 µM 25.5% | UACC-257 melanoma; 0.0025 µM 30.6% | HCT-15 colon; 0.0025 µM 74.4%

O=c1[nH]cc(F)c(=O)[nH]1
active: SF-539 CNS; 25 µM -19.6%
inactive: NCI-H226 lung; 25 µM 69.5% | NCI-H322M lung; 25 µM 59.5% | NCI-H322M lung; 50 µM 48.6% | HOP-62 NSCLC; 25 µM 47.8% | HOP-62 NSCLC; 50 µM 42.4% | NCI-H460 lung; 25 µM 13% | NCI-H460 lung; 50 µM 13.9% | HOP-92 NSCLC; 25 µM 50.6% | HOP-92 NSCLC; 50 µM 75.7% | NCI-H522 lung; 25 µM 58% | A549/ATCC NSCLC; 25 µM 34.2% | A549/ATCC NSCLC; 50 µM 31.2% | 786-0 renal; 25 µM 48.7% | 786-0 renal; 50 µM 59% | COLO 205 colon; 25 µM 40.2% | COLO 205 colon; 50 µM 33.5% | DU-145 prostate; 25 µM 35.5% | DU-145 prostate; 50 µM 20.5% | K-562 leukemia; 25 µM 42.3% | K-562 leukemia; 50 µM 41.5% | MALME-3M melanoma; 25 µM 58.2% | MALME-3M melanoma; 50 µM 53.7% | MDA-MB-231 breast; 25 µM 78.1% | MDA-MB-231 breast; 50 µM 77.2% | RXF 393 renal; 25 µM 34.3% | RXF 393 renal; 50 µM 54.4% | SF-268 CNS; 25 µM 59% | SF-268 CNS; 50 µM 47.7% | SF-295 CNS; 25 µM 69.1% | SF-295 CNS; 50 µM 90.5% | SF-539 CNS; 50 µM 22.8% | UACC-257 melanoma; 25 µM 19.5% | UACC-257 melanoma; 50 µM 53.5% | M14 melanoma 42.4% | HCT-15 colon; 25 µM 26.5% | HCT-15 colon; 50 µM 37.8%
